Measured values as given in PubChem BioAssay (NCI).
The panel holds about 83,000 compounds, 20% with a hit somewhere; the sample as a whole holds those more often.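 The test compound was applied at a single concentration to cells in 96-well plates for 48 hours, and percent growth was recorded.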 Active and inactive are the calls of the source. How the source made its calls: active means growth percent below 10; inactive means the rest.

The compounds below were run on HL-60(TB) leukemia (assay: NCI-60 one-dose screen, 48 h (100 = growth as untreated, 0 = no growth, -100 = all killed)). Conditions: 10 µM unless noted.
For `COc1cc(C(C)n2cc(-c3ccccc3)nn2)ccc1OC1CCCC1` (centres undefined), the growth was 53.1% (inactive). In the case of `COc1ccc(/C(C)=C(\c2ccc(Cl)cc2)c2ccc(OCCCN(C)C)cc2)cc1F`, the growth is reported as 66.2% (inactive). `NS(=O)(=O)c1ccc(CCn2c(SCC(=O)c3ccc(Cl)cc3)nc3ccccc3c2=O)cc1` was tested, and the growth was 95.5% (inactive). For `Cc1ccc(S(=O)(=O)N2CCc3ccc(O)c4c3C2Cc2ccc3c(c2-4)OCO3)cc1` (centres undefined), the growth was -8.02% (active).
